High-throughput results as filed in PubChem BioAssay.
D1 antagonist: antagonists of human D1 dopamine receptor; 360,000 tested, 3.2% active; P21728; HEK293 TREx D1 cells, calcium flux, dopamine EC80; active compounds read low; activity change, negative = inhibition, % at 10 µM; in the data active = activity change below about -30%
Target sequence (P21728 whole entry, looked up): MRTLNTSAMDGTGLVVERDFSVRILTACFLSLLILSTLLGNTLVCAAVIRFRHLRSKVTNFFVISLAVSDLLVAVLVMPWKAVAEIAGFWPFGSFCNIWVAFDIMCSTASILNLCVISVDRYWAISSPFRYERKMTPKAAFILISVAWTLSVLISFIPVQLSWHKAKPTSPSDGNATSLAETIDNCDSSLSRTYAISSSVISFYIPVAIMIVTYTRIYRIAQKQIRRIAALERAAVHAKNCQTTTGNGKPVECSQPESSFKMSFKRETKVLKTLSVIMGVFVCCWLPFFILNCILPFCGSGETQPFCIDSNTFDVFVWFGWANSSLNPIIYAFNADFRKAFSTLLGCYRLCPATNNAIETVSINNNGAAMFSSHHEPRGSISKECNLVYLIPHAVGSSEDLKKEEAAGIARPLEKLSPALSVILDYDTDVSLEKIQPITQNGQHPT
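Tetracycline-induced HEK293 Trex D1 cells, force-coupled to calcium, dye-loaded; compounds added and read 180 s, then EC80 dopamine added and calcium flux tracked kinetically another 180 s.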
DRD3 agonist: agonists of human D3 dopamine receptor; max activation, %; P35462; D3R DiscoveRx beta-arrestin cells, luminescence, 90 min; 410,000 tested, 0.58% active; in the data active = max activation above about 30%
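Agonist mode: compounds and dopamine controls were applied to plated cells for 90 min at 37 degrees C after an overnight attachment at 1500 cells/well. Luminescent read-out followed 30 - 60 minutes at room temperature with DiscoveRx detection reagent.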
D1 PAM: human D1 dopamine receptor positive modulation | 360,000 tested, 0.036% active | HEK293 TREx D1 cells, calcium flux, dopamine EC20 potentiation | P21728 | potentiation, % at 10 µM; in the data active = potentiation above about 30%
D3 antag: D3 dopamine receptor (human) antagonism | P35462 | D3R cells, DiscoveRx beta-arrestin luminescence, antagonist mode; active compounds read low | max response, negative = inhibition, % | 360,000 tested, 2.5% active | AID 652054; in the data active = max response below about -50%
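Cells plated overnight at 1500 cells/well, then exposed to library compounds with dopamine controls for 90 minutes at 37 degrees C. DiscoveRx reagent added for 30–60 minutes at room temperature; luminescence read, quantitative HTS format.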
D1 ag: activates the human D1 dopamine receptor; P21728; 360,000 tested, 1% active; AID 504660; activation, % at 2 µM; HEK293 T-REx D1 cells, calcium flux, agonist mode; in the data active = activation above about 30%
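Agonism was scored from calcium flux recorded over 180 s (1 read/s) after pintool compound addition, following a 10-cycle baseline. Cells were inducible force-coupled HEK293 TREx D1, plated overnight at 30 C and loaded with no-wash calcium dye.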
Hits are given with their value; i = inactive; ? = inconclusive; nt = not tested or not shown. A selection: hits, their analogues and other compounds. The true share with any hit is near 6%.

SMILES	D1 antagonist	DRD3 agonist	D1 PAM	D3 antag	D1 ag
Cc1ccc(CN2C(=O)C(O)(CC(=O)c3ccc(C)cc3)c3ccccc32)cc1 (configuration not stated)	i	i	i	nt	i
CCOc1ccc(NC(=O)Cc2coc3ccc(C)cc23)cc1	i	i	i	nt	i
COc1ccc(NC(=O)Cn2c(=O)n(CCCCCC(=O)NCc3ccc4c(c3)OCO4)c(=O)c3sccc32)cc1Cl	i	i	i	nt	i
O=C(Nc1ccccc1C(F)(F)F)N1CCC2(CC1)Oc1ccccc1C(=O)N2Cc1ccccc1F	i	i	i	nt	i
Cc1noc(NS(=O)(=O)c2ccc(N/C=C\C(=O)c3cccc4ccccc34)cc2)c1C	i	i	i	i	43
Cc1ccc(-c2nnc(COC(=O)c3ccco3)o2)cc1	i	i	i	-95	i
O=C(c1cc(-c2ccccn2)nc2c(Cl)cccc12)N1CCN(S(=O)(=O)c2ccccc2)CC1	i	i	i	i	i
O=C(N/N=C/c1cccc([N+](=O)[O-])c1)c1cc(-c2ccc3c4c(cccc24)CC3)n[nH]1	i	i	i	i	i
O=C(Nc1ccccc1)c1nc[nH]c1C(=O)NCc1ccccc1	nt	i	i	i	i
O=C1CCCC(=O)N1c1ccc(N2CCN(c3ccccc3)CC2)c([N+](=O)[O-])c1	-46	i	i	i	i
CCc1ccc(-n2nnc(-c3nc(-c4cccs4)no3)c2N)cc1	i	i	i	nt	i
O=C(Nc1ccc(Br)cc1)c1cccc(N2C(=O)C3C4CCC(C4)C3C2=O)c1 (configuration not stated)	-39	i	i	i	i
CCC(=O)N1c2ccccc2CC1C(=O)NCc1ccc(CC)cc1 (configuration not stated)	i	i	i	nt	i
CC1=C(C(=O)Nc2cccnc2)C(c2cccc(Br)c2)n2nc(SCc3ccccc3)nc2N1 (configuration not stated)	i	i	i	nt	i
O=C(NCc1ccccc1Cl)c1ccccc1NC(=O)c1nsc2ccccc12	i	i	i	nt	i
Cn1c(CCN2CCCCC2)nc2cc(NS(=O)(=O)c3ccc(Cl)cc3)ccc21	i	i	i	-72.5	i
CN1CCN(c2nc(NCCOC34CC5CC(CC(C5)C3)C4)nc(OCC(F)(F)F)n2)CC1	i	i	i	-61	i
CCc1nnc(NC(=O)c2ccc(S(=O)(=O)N(CCOC)CCOC)cc2)o1	i	i	i	?	i
Fc1ccc([C@@H]2CCNC[C@H]2COc2ccc3c(c2)OCO3)cc1	-37	i	i	i	59
CC(=O)N1CCC2(CC1)CC(=O)c1cc(OCC(=O)N3CCOCC3)ccc1O2	-38	i	i	i	i
CC(=O)OCC1(C)CN(c2ccccc2)N(C(C)=O)C1=O (configuration not stated)	i	i	i	i	i
CC1Cc2cc(-c3csc(NC(=O)Cc4cccs4)n3)ccc2N1S(C)(=O)=O (configuration not stated)	-42	i	i	i	i
CCCc1[nH]nc2c1C(c1ccc(O)c(OC)c1)C(C#N)=C(N)O2 (configuration not stated)	i	i	i	i	i
CCOc1ccc(-c2cc3c(=O)n(CC(=O)NCc4ccccc4)ccn3n2)cc1	i	i	i	nt	i
CCOc1ccc(CC(=O)C2C(=O)CCCC2=O)cc1OCC	-42	i	i	i	i
SMILES	D1 antagonist	DRD3 agonist	D1 PAM	D3 antag	D1 ag
COC(=O)c1ccc(NC(=O)c2nn(C)c3c2COc2ccccc2-3)cc1	i	i	i	nt	i
O=C(C[n+]1cc(-c2ccc(F)cc2)n2c1CCC2)Nc1nc(-c2ccc(F)cc2)cs1	-31	i	i	i	i
COc1ccc(OCC(O)CNCCOc2ccccc2OC)c(C(C)(C)C)c1 (configuration not stated)	i	i	i	-81	59
COc1ccc(CCN2C(=O)c3[nH]nc(-c4ccccc4O)c3C2c2ccccc2)cc1 (configuration not stated)	i	i	i	nt	i
CC(=O)N1N=C(c2cccc(NS(C)(=O)=O)c2)CC1c1cccs1 (configuration not stated)	i	i	i	i	i
CC1CN(CCOCCSc2ccc(Cl)cc2)CC(C)O1 (configuration not stated)	i	i	i	-64	i
Fc1ccc(N2CCN(c3nc4ccccc4c4nc(-c5cccnc5)nn34)CC2)cc1	i	i	i	nt	i
CCc1ccc(OCCCCN(C)Cc2ccccc2)cc1	i	i	i	-71.3	i
N#CC(C#N)=C/C=C(\Nc1ccc(Cl)cc1)c1ccc(Cl)cc1	i	i	i	i	78.6
CCC(=O)NCCn1ccc2ccccc21	i	i	i	i	i
CC(=O)c1sc(NC(=O)C2(F)C(F)(F)C(F)(F)C(F)(F)C(F)(F)C2(F)F)nc1C	-35.0	i	i	?	i
C#CC(C)(C)NS(=O)(=O)c1cc(-c2nnc(Nc3ccc(C)cc3)c3ccccc23)ccc1C	i	i	i	nt	i
Cc1cc(C)c2sc(NC(=O)C3=COCCO3)nc2c1	-34	i	i	i	i
Cc1ccccc1C(=O)NCCc1sc(-c2ccc(Cl)cc2)nc1C	-38	i	i	nt	i
CC(OC(=O)Cc1c[nH]c2ccccc12)C(=O)NC1CCCCC1C (configuration not stated)	-31.4	i	i	i	i
CC1(c2ccccc2Cl)NC(=O)N(CC(=O)Nc2ccc3c(c2)OCO3)C1=O (configuration not stated)	i	i	i	-71	i
O=C(CCC1N=C2c3ccccc3N=C(SCc3ccc(Cl)cc3)N2C1=O)NC1CCCCC1 (configuration not stated)	i	i	i	nt	i
CC(=O)c1ccc(N2CCN(C(=O)C3CCN(S(=O)(=O)c4cccc5nonc45)CC3)CC2)cc1	i	i	i	nt	i
O=[N+]([O-])c1cc(/C=N/Nc2nc3ccccc3[nH]2)c(O)cc1O	i	i	i	-65	i
Cc1[nH]n(-c2cccc(Cl)c2)c(=O)c1-c1ccccc1	i	i	i	-52	i
O=C(NC(NNc1ccc([N+](=O)[O-])cc1)(C(F)(F)F)C(F)(F)F)c1ccc(Cl)cc1	-54	i	i	-74	31
COc1ccc(NC(=O)CN(C)C(=O)c2cccc(S(=O)(=O)N3CCN(C)CC3)c2)cc1	i	i	i	i	i
O=C(CCS(=O)(=O)c1ccc(Cl)cc1)N1CCN(c2ccc(F)cc2)CC1	i	i	i	i	i
COc1ccccc1N1CCN(C(=O)Nc2cccc(Cl)c2)CC1	i	i	i	i	i
Cc1ccc(OCc2nc(-c3ccc(C(=O)N4CCN(c5cc(Cl)ccc5C)CC4)cc3)oc2C)cc1	-34	i	i	nt	i
SMILES	D1 antagonist	DRD3 agonist	D1 PAM	D3 antag	D1 ag
CC(NC(=O)Nc1ccc(F)cc1F)c1ccncc1 (configuration not stated)	i	i	i	i	i
Cc1ccc(NC(=O)c2c(C)oc3nc(C)nc(N4CCCC4)c23)c(C)c1	i	i	i	nt	i
O=C(O)Cc1ccc(NC(=O)Nc2cccc(Cl)c2)cc1	-51	i	i	i	i
Cc1ccccc1N=C(NOCc1ccc(Cl)cc1Cl)c1nonc1N	-48	i	i	-85	i
O=C(c1ccc(CSc2nc3ccncc3n2Cc2ccccc2F)cc1)N1CCCCC1	i	i	i	nt	i
O=C(c1ccc2c(c1)N(Cc1ccc(F)cc1)C(=O)c1ccccc1S2(=O)=O)N1CCC(Cc2ccccc2)CC1	i	i	i	nt	i
CC1CCN(CC(=O)N2c3ccccc3CCc3ccccc32)CC1	i	i	i	-64	i
